Our source for the Potency and outcome values is PubChem BioAssay (Tox21).

For test [1], the target named is Progesterone receptor (Homo sapiens) (UniProt P06401). As to the kind of experiment: qHTS assay to identify small molecule agonists of the progesterone receptor (PR) signaling pathway (AID 1346784; calls by dose curve; further: nearly all actives have a fitted effect of over 30% in size). The method, boiled down:
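Fluorescence from LiveBLAzer B/G FRET substrate cleavage (2 hr, RT) reported PR activation in PR-UAS-bla HEK 293T cells treated 16 hr at 37C/5% CO2 with compounds; medium contained 2% charcoal-stripped FBS.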
A general note: Quantitative high-throughput screening tests each substance at several concentrations.

For test [2] the target is unchanged. As to the kind of experiment: qHTS assay to identify small molecule antagonists of the progesterone receptor (PR) signaling pathway (AID 1346795; active means well fitted inhibition curve with a large enough effect in the signal ratio in the repeat runs, not every such curve was filed as active; the % refers to the signal ratio; further: potency means the concentration at half of the fitted maximal effect). In outline: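 Fluorescence intensity measured 2 hr after adding beta-lactamase FRET substrate to PR-UAS-bla HEK293T cells that had been co-treated 16 hr with compound and 1 nM R5020 (final concentration) in 2% charcoal-stripped FBS.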

A short description of test [3]: qHTS assay to identify small molecule antagonists of the progesterone receptor (PR) signaling pathway - cell viability counter screen (AID 1346798). Further: series mostly up to about 92 µM; nearly all actives have a fitted effect of over 50% in size. In outline:
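CellTiter-Glo luminescence; PR-UAS-bla HEK293T, 3,000 cells/well; compound + R5020, 16 hr, 37C/5% CO2; 30 min RT before read.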

Test [4] can be described thus: qHTS assay to identify small molecule agonists of the progesterone receptor (PR) signaling pathway - cell viability counter screen (AID 1346799; calls by dose curve; further: nearly all actives have a fitted effect of over 45% in size; further: potency means the concentration at half of the fitted maximal effect). In outline:
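In parallel with the beta-lactamase readout, cytotoxicity toward PR-UAS-bla HEK293T cells was measured by CellTiter-Glo luminescence following 16 hr compound incubation in 2% charcoal-stripped FBS medium.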

The nature of test [5]: qHTS assay to identify small molecule antagonists of the TGF-beta/Smad signaling pathway - cell viability counter screen (AID 1346824). Further: nearly all actives have a fitted effect of over 50% in size. In outline: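 SBE-bla HEK 293T cells were plated overnight at 37 C, then given compounds in DMSO plus TGF-beta1 (added as 0.25 ng/mL solution) for 5 hr. After the bla read, CellTiter-Glo was added to the same wells and luminescence read after 30 min at room temperature.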

Test [6] can be described thus: qHTS assay to identify small molecule agonists of the TGF-beta/Smad signaling pathway - cell viability counter screen (AID 1346829). Further: top concentration of the series differs between compounds; nearly all actives have a fitted effect of over 45% in size. In outline: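 CellTiter-Glo luminescence readout; SBE-bla HEK 293T cells, overnight plating, compound 5 hr at 37 C/5% CO2, then bla substrate 2 hr RT, then CellTiter-Glo 30 min RT.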
Test [7] is described as follows: Human pregnane X receptor (PXR) small molecule agonists, qHTS cell viability counter screen (AID 1346977). Further: nearly all actives have a fitted effect of over 50% in size. Further: potency means the concentration at half of the fitted maximal effect. The method, boiled down: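 Viability counter screen: CellTiter-Fluor signal in PXR-Luc HepG2 cells, 24hr compound exposure, 37C, 5% CO2.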
A short description of test [8]: Caspase-3/7 induction in HepG2 cells by small molecules, qHTS assay (AID 1346978). Further: nearly all actives have a fitted effect of over 15% in size. In outline: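 Wild-type HepG2 cells (2,000/well) were settled 5 h at 37 C, 5% CO2, then exposed to compounds in DMSO for 17 h. Caspase-3/7 activity was read by luminescence 30 min after adding Caspase-Glo 3/7 reagent at room temperature.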
A short description of test [9]: Caspase-3/7 induction in CHO-K1 cells by small molecules, qHTS cell viability counter screen (AID 1346979). Further: nearly all actives have a fitted effect of over 35% in size. Further: potency means the concentration at half of the fitted maximal effect. In outline:
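Viability readout by fluorescence (CellTiter-Fluor) on wild-type CHO-K1 cells exposed for 16hr at 37C and 5% CO2 to compounds delivered in DMSO; reagent incubated 1hr before reading.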

Test [10] can be described thus: Caspase-3/7 induction in CHO-K1 cells by small molecules, qHTS assay (AID 1346980). Further: nearly all actives have a fitted effect of over 15% in size. The method, boiled down:
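Wild-type cells were seeded at 1,500 per well and settled 5 hr at 37 C, 5% CO2, then exposed to DMSO-dissolved compounds for 17 hr. Caspase-Glo 3/7 reagent was added, and luminescence was read after 30min at room temperature.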

Test [11] can be described thus: Caspase-3/7 induction in HepG2 cells by small molecules, qHTS cell viability counter screen (AID 1346981). Further: series mostly up to about 92 µM; nearly all actives have a fitted effect of over 30% in size. The method, boiled down:
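Fluorescence read-out of live-cell protease activity (CellTiter-Fluor) after 1 hr with reagent. This was measured in the same wells as the caspase-3/7 luminescence, on HepG2 cells exposed to DMSO-dissolved compounds for 16 hr at 37 C.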

In test [12] the target is Nuclear receptor subfamily 1 group I member 2 (Homo sapiens) (UniProt O75469). As to the kind of experiment: Human pregnane X receptor (PXR) small molecule agonists, qHTS assay (AID 1346982). Further: nearly all actives have a fitted effect of over 35% in size. Further: potency means the concentration at half of the fitted maximal effect. In outline:
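HepG2 PXR-Luc reporter line, 5% charcoal-stripped FBS; 5 hr pre-incubation, compound (DMSO) 24 hr at 37 C/5% CO2; ONE-Glo 30 min RT; luminescence read-out.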

Test [13] concerns the target Cytochrome P450 2D6 (Homo sapiens) (UniProt P10635). Description: Cytochrome P450 Family 2 Subfamily D Member 6 (CYP2D6) small molecule antagonists: luciferase reporter qHTS assay (AID 1671196). Further: nearly all actives have a fitted effect of over 50% in size. Further: potency means the concentration at half of the fitted maximal effect. In outline: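 Luminogenic proluciferin substrate, CYP2D6 enzyme; 10 min RT preincubation with compound, NADPH regeneration system added, 1 h RT. Stop/detection reagent, 20 min RT, luminescence read (RLU). Signal proportional to CYP activity.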
On the technique in general: A reporter such as luciferase makes a cellular process visible.

In test [14] the target is Cytochrome P450 2C19 (Homo sapiens) (UniProt P33261). Description: Cytochrome P450 Family 2 Subfamily C Member 19 (CYP2C19) small molecule antagonists: luciferase reporter qHTS assay (AID 1671197). Further: nearly all actives have a fitted effect of over 65% in size. Further: potency means the concentration at half of the fitted maximal effect. In outline:
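Enzyme-substrate mix with proluciferin substrate (P450-Glo CYP2C19 system) preincubated with compounds 10 min at room temperature; NADPH regeneration solution added, 37C for 1 h; detection reagent stops reaction, luminescence read after 20 min. Ketoconazole positive control.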

The target in test [15] is Cytochrome P450 2C9 (Homo sapiens) (UniProt P11712). Description: Cytochrome P450 Family 2 Subfamily C Member 9 (CYP2C9) small molecule antagonists: luciferase reporter qHTS assay (AID 1671198). Further: nearly all actives have a fitted effect of over 50% in size. Further: potency means the concentration at half of the fitted maximal effect. The method, boiled down:
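CYP2C9 activity was measured with a P450-Glo proluciferin substrate. Enzyme–substrate mix was held with compound for 10 min at room temperature, then NADPH regeneration solution was added for 1 h at 37C. Luciferin product was read as luminescence.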

Test [16] in a line: qHTS assay to identify small molecule agonists of the TGF-beta/Smad signaling pathway (AID 1346859; active means well fitted activation curve with a large enough effect in the signal ratio in the repeat runs, not every such curve was filed as active; the % refers to the signal ratio; further: series mostly up to about 77 µM). In outline: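 After overnight seeding, SBE-bla HEK 293T cells are dosed with compounds in DMSO and kept 5 hr at 37 C, 5% CO2. LiveBLAzer-type FRET substrate is then applied for 2 hr at room temperature.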
The target of test [17] is Thyrotropin-releasing hormone receptor (Homo sapiens) (UniProt P34981). Description: qHTS assay to identify small molecule agonists of the thyrotropin-releasing hormone receptor (TRHR) signaling pathway (AID 1346891; calls by dose curve;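 further: HEK293 cells expressing TRHR with calcium dye readout; series mostly up to about 58 µM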). The method, boiled down: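 Compounds were tested as agonists at 15 concentrations, in triplicate, on TRHR-Hek293 cells; calcium-sensitive dye fluorescence was recorded for 3 min following addition.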

Test [18] concerns the target Nuclear receptor subfamily 1 group I member 2 (Homo sapiens) (UniProt O75469). As to the kind of experiment: CYP3A4 induction through human pregnane X receptor (PXR) by small molecules, qHTS assay (AID 1346984). Further: nearly all actives have a fitted effect of over 40% in size. In outline: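 HepG2-derived DPX-2 line carrying PXR plus a CYP3A4-promoter luciferase reporter; cells plated 5 hr, compound-exposed 24 hr at 37C. CYP3A4 activity probed with 3uM (final) Luciferin-IPA for 3hr, then luciferase read after One-Glo.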

Test [19] has the same target. As to the kind of experiment: Human pregnane X receptor (PXR) activation by small molecules, qHTS assay (AID 1346985). Further: nearly all actives have a fitted effect of over 40% in size. In outline: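 DPX-2 cells (HepG2 co-transfected with a PXR response element and a CYP3A4-promoter luciferase construct) were seeded at 2,000 per well, rested 5 hr at 37C, then exposed to DMSO-dissolved compounds for 24 hr. Activation was read as luciferase luminescence.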

The target in test [20] is Thyrotropin-releasing hormone receptor (Homo sapiens) (UniProt P34981). Description: qHTS assay to identify small molecule antagonists of the thyrotropin-releasing hormone receptor (TRHR) signaling pathway (AID 1346877; active means well fitted inhibition curve with a large enough effect in the repeat runs, not every such curve was filed as active; further: series mostly up to about 51 µM). The method, boiled down:
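HEK293/TRHR cells, 18 h, 37 °C; Ca2+ dye 2 h; cpd 5 min RT; TRH 1 nM final; fluorescence read 3 min, 1 s intervals; 15 concs, triplicate.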

Where “and” joins values, the source holds several entries; their conditions need not be identical. Equal values may be shown once. Inconclusive results are not listed. The source holds several records for some structures; these can differ, active in one and inactive in another. Calls of active or inactive are those of the source. Unless noted, the call rests on the fitted dose curve; in most records, active means well fitted curve in the direction sought with a large enough effect in the repeat runs; inconclusive means weak or mixed curves; inactive means no such curve, though single readings can be large; an effect the other way counts as inactive or inconclusive.

Chain of Progesterone receptor (Homo sapiens) (P06401 whole entry, looked up): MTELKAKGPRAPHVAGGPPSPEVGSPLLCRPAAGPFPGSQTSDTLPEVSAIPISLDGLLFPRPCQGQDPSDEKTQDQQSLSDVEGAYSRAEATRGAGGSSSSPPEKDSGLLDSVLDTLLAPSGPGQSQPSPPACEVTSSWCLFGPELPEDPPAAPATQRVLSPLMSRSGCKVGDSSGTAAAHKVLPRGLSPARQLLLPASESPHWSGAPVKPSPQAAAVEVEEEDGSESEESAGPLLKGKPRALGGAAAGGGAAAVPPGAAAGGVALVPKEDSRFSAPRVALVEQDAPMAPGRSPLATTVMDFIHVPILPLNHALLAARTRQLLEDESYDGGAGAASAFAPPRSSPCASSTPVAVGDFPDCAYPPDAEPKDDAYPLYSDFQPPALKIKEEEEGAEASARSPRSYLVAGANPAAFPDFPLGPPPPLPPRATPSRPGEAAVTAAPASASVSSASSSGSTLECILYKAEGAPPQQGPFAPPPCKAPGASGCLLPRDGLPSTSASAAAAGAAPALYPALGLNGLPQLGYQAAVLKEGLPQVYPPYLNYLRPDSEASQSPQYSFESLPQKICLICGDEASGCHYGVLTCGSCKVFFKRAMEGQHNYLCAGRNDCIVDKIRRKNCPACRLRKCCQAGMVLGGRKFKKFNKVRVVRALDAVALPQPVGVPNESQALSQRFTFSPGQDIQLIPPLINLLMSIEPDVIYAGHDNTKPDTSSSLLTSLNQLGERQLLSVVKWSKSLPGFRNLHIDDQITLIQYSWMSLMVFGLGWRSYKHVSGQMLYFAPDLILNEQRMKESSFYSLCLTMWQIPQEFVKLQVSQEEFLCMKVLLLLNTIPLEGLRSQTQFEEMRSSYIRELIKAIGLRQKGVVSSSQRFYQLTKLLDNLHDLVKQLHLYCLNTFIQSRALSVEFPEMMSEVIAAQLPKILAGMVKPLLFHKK
Chain of Nuclear receptor subfamily 1 group I member 2 (Homo sapiens) (O75469 whole entry, looked up): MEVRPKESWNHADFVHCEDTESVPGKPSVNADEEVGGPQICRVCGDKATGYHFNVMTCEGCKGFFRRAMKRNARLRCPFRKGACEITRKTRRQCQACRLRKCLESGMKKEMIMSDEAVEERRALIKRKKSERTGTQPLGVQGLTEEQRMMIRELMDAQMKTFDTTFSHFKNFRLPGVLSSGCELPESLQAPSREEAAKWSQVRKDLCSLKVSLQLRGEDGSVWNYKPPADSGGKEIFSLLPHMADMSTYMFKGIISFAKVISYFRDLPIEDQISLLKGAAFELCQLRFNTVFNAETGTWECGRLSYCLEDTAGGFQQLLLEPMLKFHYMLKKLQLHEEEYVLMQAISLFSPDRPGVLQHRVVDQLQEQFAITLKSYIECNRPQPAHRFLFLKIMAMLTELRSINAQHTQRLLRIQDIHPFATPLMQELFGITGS
Chain of Thyrotropin-releasing hormone receptor (Homo sapiens) (P34981 whole entry, looked up): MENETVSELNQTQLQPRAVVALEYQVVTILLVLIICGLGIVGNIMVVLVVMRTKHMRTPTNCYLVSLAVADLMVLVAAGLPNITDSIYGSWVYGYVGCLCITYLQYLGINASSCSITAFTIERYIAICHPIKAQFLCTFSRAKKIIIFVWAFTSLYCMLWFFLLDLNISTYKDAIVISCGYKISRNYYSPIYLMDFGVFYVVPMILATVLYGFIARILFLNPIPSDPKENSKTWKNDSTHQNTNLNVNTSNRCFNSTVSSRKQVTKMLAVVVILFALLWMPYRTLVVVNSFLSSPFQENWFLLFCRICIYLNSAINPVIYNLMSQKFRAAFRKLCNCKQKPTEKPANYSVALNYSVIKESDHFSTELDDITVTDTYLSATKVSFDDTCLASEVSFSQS
Chain of Cytochrome P450 2D6 (Homo sapiens) (P10635 whole entry, looked up): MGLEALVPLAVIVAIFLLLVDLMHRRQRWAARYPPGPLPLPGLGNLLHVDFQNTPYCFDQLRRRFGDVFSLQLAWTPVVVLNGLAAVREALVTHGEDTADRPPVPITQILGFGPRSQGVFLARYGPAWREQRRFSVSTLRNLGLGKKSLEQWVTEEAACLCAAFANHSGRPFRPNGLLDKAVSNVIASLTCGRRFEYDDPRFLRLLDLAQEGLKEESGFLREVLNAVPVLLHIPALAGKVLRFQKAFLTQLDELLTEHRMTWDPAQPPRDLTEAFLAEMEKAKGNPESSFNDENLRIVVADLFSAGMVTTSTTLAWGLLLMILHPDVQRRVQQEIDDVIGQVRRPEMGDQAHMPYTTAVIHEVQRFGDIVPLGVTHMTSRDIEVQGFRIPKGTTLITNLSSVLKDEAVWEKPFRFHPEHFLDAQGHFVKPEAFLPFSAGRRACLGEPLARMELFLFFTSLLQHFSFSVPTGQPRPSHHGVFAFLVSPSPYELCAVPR
Chain of Cytochrome P450 2C9 (Homo sapiens) (P11712 whole entry, looked up): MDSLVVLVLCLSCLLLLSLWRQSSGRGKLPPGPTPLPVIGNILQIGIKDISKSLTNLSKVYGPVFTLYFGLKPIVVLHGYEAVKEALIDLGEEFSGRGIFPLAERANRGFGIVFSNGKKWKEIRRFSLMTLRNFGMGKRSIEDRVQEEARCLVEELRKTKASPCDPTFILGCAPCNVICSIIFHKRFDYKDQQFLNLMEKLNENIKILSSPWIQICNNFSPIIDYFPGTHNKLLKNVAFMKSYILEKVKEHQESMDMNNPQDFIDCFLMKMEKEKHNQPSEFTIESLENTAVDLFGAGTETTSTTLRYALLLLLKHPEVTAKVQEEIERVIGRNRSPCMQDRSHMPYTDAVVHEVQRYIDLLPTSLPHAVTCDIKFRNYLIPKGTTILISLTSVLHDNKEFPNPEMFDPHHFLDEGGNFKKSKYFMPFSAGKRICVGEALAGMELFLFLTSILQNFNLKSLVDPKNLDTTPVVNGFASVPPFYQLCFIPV
Chain of Cytochrome P450 2C19 (Homo sapiens) (P33261 whole entry, looked up): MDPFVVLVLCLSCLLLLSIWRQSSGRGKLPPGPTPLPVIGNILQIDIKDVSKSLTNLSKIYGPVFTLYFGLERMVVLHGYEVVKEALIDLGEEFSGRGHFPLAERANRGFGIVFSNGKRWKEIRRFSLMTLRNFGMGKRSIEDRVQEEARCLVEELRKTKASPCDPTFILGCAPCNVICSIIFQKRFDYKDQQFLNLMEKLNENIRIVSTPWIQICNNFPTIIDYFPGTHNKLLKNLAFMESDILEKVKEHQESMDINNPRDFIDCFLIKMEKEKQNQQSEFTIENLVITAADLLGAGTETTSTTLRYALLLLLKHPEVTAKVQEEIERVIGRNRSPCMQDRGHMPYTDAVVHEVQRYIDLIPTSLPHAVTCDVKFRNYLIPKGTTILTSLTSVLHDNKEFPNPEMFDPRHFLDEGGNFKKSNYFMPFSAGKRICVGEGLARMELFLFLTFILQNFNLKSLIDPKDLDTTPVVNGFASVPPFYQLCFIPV

For the compound `CCOC(=O)C(C)Oc1ccc(Oc2cnc3cc(Cl)ccc3n2)cc1` (stereo not given), the Potency entry in [1], in [2], in [3], in test [4], in test [5] and in test [6] was “inactive” throughout. Further, the Potency entry in [7], in [8], in test [9], in [10], in test [11] and in test [12] was “inactive” throughout. The Potency is 32.5 µM (active) in test [13], 33.3 µM (active) in test [14] and 23.6 µM (active) in [15].

Consider `CC(C)(Oc1ccc(Cl)cc1)C(=O)O`, for which the Potency entry in test [2], in test [3], in [4], in test [5], in test [6] and in test [7] was “inactive” throughout. For the same compound, the Potency result in test [9], in [10], in test [11] and in test [12] was “inactive” in each case. Also, the compound was classed as inactive in test [16].

On to `CC1(C)C(C=C(Cl)Cl)C1C(=O)OCc1cccc(Oc2ccccc2)c1` (stereo not given), for which the Potency entry in [3], in test [4], in test [5], in test [6], in [17] and in test [7] was “inactive” in each case. Further, the Potency result in test [8], in [9], in test [11], in test [18] and in test [19] was “inactive” each time. Also, the compound was classed as inactive in [16]. Besides, the Potency was 7.91 µM (active) and 3.17 µM (active) in test [14]; 15.8 µM (active) and 8.94 µM (active) in test [15].

Turning to `C[N+](C)(C)CCO`, the Potency result in test [2], in test [3], in test [4], in test [5], in [6] and in [7] was “inactive” each time. In addition, the Potency entry in [8], in test [9], in [10], in test [11], in test [12] and in test [13] was “inactive” in each case. The Potency result in [14] and in test [15] was “inactive” throughout. Besides, in test [16], the result was inactive.

For `COc1ccc(-c2coc3cc(O)cc(O)c3c2=O)cc1`, the Potency is 6.11 µM (active) in test [2]; 69.1 µM (active) in test [9]; 30.9 µM (active) and 30.6 µM (active) in test [12]; 45.2 µM (active) in [13]; 20.2 µM (active) and 28.3 µM (active) in [14]. Also, the Potency result in test [3], in test [5], in [6], in test [20] and in [17] was “inactive” throughout. Moreover, the compound was classed as inactive in test [16].

As for `CC(=O)Oc1ccc(C(c2ccc(OC(C)=O)cc2)c2ccccn2)cc1`, the Potency result in test [2], in [3], in test [4], in test [5], in test [6] and in test [17] was “inactive” throughout. Besides, the Potency entry in test [7], in [9] and in [11] was “inactive” each time. The Potency in test [13] is 35.4 µM (active) and inactive; in test [14] it was 7.92 µM (active) and 24.5 µM (active); in test [15], 7.06 µM (active) and 12.3 µM (active).

For `CCCOCCO`, the Potency entry in test [2], in test [3], in [4], in test [5], in test [6] and in [17] was “inactive” each time. The Potency result in test [7], in test [8], in [9], in test [10], in [11] and in [13] was “inactive” throughout. Besides, the Potency result in test [14] and in [15] was “inactive” in each case. Besides, the result in test [16] was inactive.

On to `CCC(=O)O[C@H]1[C@H](O[C@@H]2[C@@H](C)[C@H](O[C@H]3C[C@@](C)(OC)[C@@H](O)[C@H](C)O3)[C@@H](C)C(=O)O[C@H](CC)[C@@](C)(O)[C@H](O)[C@@H](C)C(=O)[C@H](C)C[C@@]2(C)O)O[C@H](C)C[C@@H]1N(C)C`, for which the Potency result in [2], in test [5], in test [6], in [9], in [11] and in test [13] was “inactive” each time. The Potency was 14.4 µM (active) and inactive in test [4]; 36.1 µM (active) and inactive in [7]; 9.07 µM (active) and inactive in [12]; 47.1 µM (active) and inactive in [14]; 37.4 µM (active) and inactive in test [15]. In addition, in test [16], the result was inactive.
